CHX counter – Cycloheximide Counterscreen for Small Molecule Inhibitors of Shiga Toxin. cell reporter, cycloheximide protein synthesis inhibition counterscreen. max response, %. 300,000 tested, 12% active. AID 2314, 2010; in the data active = max response mostly above about 13%, no sharp cut-off; inactive = mostly below about 14%; note: read at 38.3 µM for the half of the compounds with a filed dose
Lassa entry inh – qHTS for Inhibitors of binding or entry into cells for Lassa Virus | Lassa virus pseudotype entry inhibition, cell reporter | 300,000 tested, 1.2% active | Potency, µM (highest dose often 37.9 µM), usual class: inhibitors; calls by dose curve; tested in HEK293 cells; note: nearly all actives have a fitted effect of over 50% in size
Marburg entry inh – qHTS for inhibitors of binding or entry into cells for Marburg Virus. 300,000 tested, 1.8% active. Marburg virus pseudotyped entry inhibition, cell reporter. Potency, µM (top dose mostly 37.8 µM), most hits filed as inhibitors; calls by dose curve; tested in HEK293 cells
Pf growth 96h – Primary qHTS for delayed death inhibitors of the malarial parasite plastid, 96 hour incubation; 320,000 tested, 6.9% active; P. falciparum luciferase reporter growth, 96 h; AID 504834, 2011; Potency, µM (top dose mostly 28.7 µM), hits mostly inhibitors
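Luminescence readout: decreased luciferase signal marks inhibited growth of reporter-expressing P. falciparum in infected red cells (2% hematocrit, 0.05% parasitemia final), exposed to compound two generations (96 h, 37 C, 5% CO2).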
Pf growth 48h – Primary qHTS for delayed death inhibitors of the malarial parasite plastid, 48 hour incubation | 310,000 tested, 5.9% active | AID 504832, 2011 | P. falciparum luciferase growth in erythrocytes, 48 h | Potency, µM (highest dose often 28.7 µM), hits mostly inhibitors
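A one-generation exposure of luciferase-tagged malaria parasites in RPMI 1640/Albumax erythrocyte culture, 37 C and 5% CO2. Inhibition is inferred from decreased luminescence after adding detection reagent.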
Shiga inhibitor – A qHTS for Small Molecule Inhibitors of Shiga Toxin; Vero cells, Shiga toxin protein synthesis inhibition reporter; inhibition, % at 38.7 µM; 290,000 tested, 9.2% active; in the data active = inhibition mostly above about 28%, no sharp cut-off; inactive = mostly below about 43%
Of the large screens only hits and unclear results are named; the others gave an inactive call. Sampled rows, rich in hits. Any-hit rate of the full collection: about 19%. Unless noted, calls come from the whole dose curve; as a rule, active = well fitted inhibition curve with a large enough effect; inconclusive = small, poorly fitted or top-dose-only effect, or another doubt; inactive = no such curve, though single readings can be large or run the other way.

COCCn1c(=N)c(C(=O)NCCc2ccccc2)cc2c(=O)n3cccc(C)c3nc21	Marburg entry inh inconclusive (no result: CHX counter, Pf growth 96h, Pf growth 48h, Shiga inhibitor)
O=C(NCc1ccc(F)cc1)C1CCCN(S(=O)(=O)c2ccc(Br)s2)C1 (configuration not stated)	Marburg entry inh inconclusive, Pf growth 48h inconclusive, Shiga inhibitor 55
Cc1ccc([N+](=O)[O-])c2cccnc12	none
CSc1ccccc1-c1nnc(-c2ccc(C)cc2)o1	CHX counter 39, Lassa entry inh inconclusive, Marburg entry inh inconclusive, Shiga inhibitor 143
CCN1C(=O)[C@H]2[C@@H](c3ccc(-c4ccc(OC)cc4)cc3)N3CCCC[C@@]3(C(=O)OC)[C@H]2C1=O	Pf growth 96h inconclusive, Pf growth 48h 15µM (no result: CHX counter, Lassa entry inh, Marburg entry inh, Shiga inhibitor)
CC(=O)N(CC(=O)O)c1ccccc1	Marburg entry inh inconclusive
CCOC(=O)C(=O)N(Nc1ccc(C)cc1)c1ccc(C)cc1	CHX counter 16, Marburg entry inh inconclusive, Pf growth 96h inconclusive, Pf growth 48h inconclusive, Shiga inhibitor 72
Cc1cccnc1NC(=O)c1ccc(NS(=O)(=O)c2ccc3[nH]c(=O)[nH]c3c2)cc1	none (no result: CHX counter, Shiga inhibitor)
O=c1[nH]c2ccccc2cc1CN(CC1CCCO1)S(=O)(=O)c1ccc(Cl)cc1 (configuration not stated)	Marburg entry inh inconclusive
CCCc1nnc(NC(=O)CSc2nc3ccccc3[nH]2)s1	CHX counter 19, Lassa entry inh inconclusive, Marburg entry inh inconclusive, Shiga inhibitor 44
Cc1ccc(Nc2nc(N)nc(CN3CCN(C)CC3)n2)cc1C	Pf growth 96h inconclusive (no result: Lassa entry inh)
Cc1ccc(CNCCNCCO)s1	Lassa entry inh inconclusive
O=S(=O)(Nc1nc2ccccc2nc1NCC1CCCO1)c1cccs1 (configuration not stated)	Pf growth 96h inconclusive
Cc1cc(NC(=O)c2ccc(N3CCCC3)c([N+](=O)[O-])c2)no1	CHX counter 20.0, Marburg entry inh inconclusive, Pf growth 96h inconclusive, Pf growth 48h inconclusive
Cc1nc2cc(CO)ccc2n1C	Pf growth 96h 9.3µM
Cc1ccc(Nc2nc(N)nc(CSC(=S)N3CCOCC3)n2)c(C)c1	CHX counter 34, Lassa entry inh inconclusive, Shiga inhibitor 72
Cc1ccc(C(=O)C2CN(C)CC2C(=O)c2ccc(C)cc2)cc1 (configuration not stated)	CHX counter 23, Shiga inhibitor 39
COCCOC1CCN(C(=O)C2CCC(=O)N(Cc3cccc(F)c3)C2)CC1 (configuration not stated)	none
CC1CCN(C(=O)CSc2nc3ccccc3[nH]2)CC1	CHX counter 59.4, Shiga inhibitor 65.7
O=C(CSc1nnc(Cc2cc(=O)[nH]c(=O)[nH]2)n1-c1ccccc1)N1CCCc2ccccc21	none
COc1cc(/C=N/NC(=O)c2nnn(-c3nonc3N)c2C(C)C)ccc1O	none (no result: Lassa entry inh, Marburg entry inh)
O=C(CSc1ccc(F)cc1)Nc1ccc(C2SCCS2)cc1	CHX counter 35, Marburg entry inh inconclusive, Shiga inhibitor 85
CCOC(=O)c1c(CN(C)C)n(-c2ccccc2)c2cc(Br)c(OC)cc12	Lassa entry inh inconclusive, Marburg entry inh 10µM, Pf growth 48h inconclusive
C/C(=N/NS(=O)(=O)c1ccc(C)cc1)c1cccc(NC(=O)c2cccc(Cl)c2)c1	Marburg entry inh inconclusive
COCCn1nnnc1C(c1cccs1)N1CCN(c2cccc(C(F)(F)F)c2)CC1 (configuration not stated)	Lassa entry inh inconclusive, Marburg entry inh inconclusive, Pf growth 48h inconclusive (no result: Pf growth 96h)
Cn1cc(S(=O)(=O)CC(=O)N2CCc3ccccc32)c2ccccc21	none (no result: Lassa entry inh, Marburg entry inh, Pf growth 48h)
Cc1cc(C)cc(NC(=O)CSc2nc(=O)n(CCN3CCOCC3)c3c2CCCC3)c1	none (no result: CHX counter, Shiga inhibitor)
CN(C)CCNc1ccc(CO)c2sc3ccc(O)cc3c(=O)c12	Lassa entry inh 1µM, Marburg entry inh 0.89µM (no result: CHX counter, Pf growth 96h, Pf growth 48h, Shiga inhibitor)
COc1cc(C(CCN2CCOCC2)c2c(OC)cc(OC)c3ccc(=O)oc23)cc(OC)c1OC (configuration not stated)	none (no result: Lassa entry inh, Marburg entry inh, Pf growth 96h, Pf growth 48h)
CCOc1ccccc1N(CC(=O)Nc1ccccc1C(=O)NCc1ccco1)S(C)(=O)=O	Marburg entry inh inconclusive, Pf growth 48h inconclusive (no result: Pf growth 96h)
O=C(CSc1nnnn1C1CCCC1)NCCc1ccccc1	CHX counter 23, Marburg entry inh inconclusive, Shiga inhibitor 49
O=C(OCc1nc2ccccc2s1)c1ccc(Br)s1	CHX counter 25, Marburg entry inh inconclusive
O=C(Cn1c2ccccc2c(=O)c2ccccc21)Nc1cccc(F)c1	Pf growth 96h inconclusive, Pf growth 48h 15µM
CCOc1ccc2c(c1)C(C)=CC(C)(C)N2S(=O)(=O)c1ccc(F)cc1	Pf growth 96h inconclusive (no result: Lassa entry inh, Marburg entry inh, Shiga inhibitor)
O=C(N/N=C/C1CCCCC1)c1cc(Cl)ccc1O	Shiga inhibitor 45
CCCn1c(SCC(=O)NC)nnc1C(C)C	Lassa entry inh inconclusive
CC(NC(=O)c1ccco1)C(=O)N1CCN(c2ccccc2)CC1 (configuration not stated)	none
COc1ccccc1/C=C/C(=O)OCC(=O)c1c(N)n(C)c(=O)n(C)c1=O	Marburg entry inh 0.89µM
Clc1ccc(CSc2nc(NCCc3ccccc3)c3ccccc3n2)cc1	none (no result: CHX counter, Marburg entry inh, Pf growth 96h, Pf growth 48h, Shiga inhibitor)
CSc1ccccc1OCc1cc(C(=O)NC(C)CCn2cccn2)no1 (configuration not stated)	Lassa entry inh inconclusive
Cc1ccc(C(=O)Cn2c(=N)n(N)c3ccccc32)cc1	CHX counter 46, Shiga inhibitor 81 (no result: Lassa entry inh, Marburg entry inh)
CCn1cc(CN2CCc3c([nH]c4ccccc34)C2c2cccc(OC)c2OC)c(C)n1 (configuration not stated)	Marburg entry inh inconclusive, Pf growth 48h 12µM
Cc1occc1-c1nnc(SCC(=O)NCCc2ccccc2)o1	none
O=C(CSc1ccc([N+](=O)[O-])cn1)Nc1cc(C(F)(F)F)ccc1N1CCOCC1	Marburg entry inh inconclusive, Pf growth 48h 5.2µM
COc1ccc2c(CC(=O)OCC(=O)Nc3ccc(S(N)(=O)=O)cc3)coc2c1	none
COc1ccc(-c2cc(C(=O)N3CCN(c4ccccc4)CC3)c3ccccc3n2)cc1OC	Lassa entry inh 4.5µM, Marburg entry inh inconclusive, Pf growth 48h inconclusive (no result: Pf growth 96h)
Cn1nnc2cc(C(=O)N3CCC(c4ccccc4)C3)ccc21 (configuration not stated)	CHX counter 10.1, Shiga inhibitor 27.3

High-throughput results from PubChem BioAssay.
